PubChem BioAssay (NCATS)
Records with an inconclusive call do not appear. The source made the active and inactive calls. Calls come from the whole dose curve; as a rule, active = well fitted curve in the direction sought with a large enough effect; inconclusive = small, poorly fitted or top-dose-only effect, or another doubt; inactive = no such curve, though single readings can be large; an effect the other way counts as inactive or inconclusive.

Experiments:
HEK293 = test: Cytotoxic Profiling of Annotated Libraries Using Quantitative High-Throughput Screening (AID 1296008); conditions: Five cell lines viability, CellTiter-Glo ATP luminescence, 48-72 h; max response: hits give low values; note: nearly all actives have a fitted effect of over 60% in size
Method in brief: (§1)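 Cells exposed to compounds for 48 or 72 hr at 37 degrees Celsius. Viability read as ATP-coupled luminescence with CellTiter-Glo after 10 min at room temperature.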

HaCat = test: as above; conditions: Five cell lines viability, CellTiter-Glo ATP luminescence, 48-72 h; max response: hits give low values
Method in brief: as §1

KB-3-1 = test: as above; conditions: Five cell lines viability, CellTiter-Glo ATP luminescence, 48-72 h; max response: hits give low values
Method in brief: as §1

NIH3T3 = test: as above; conditions: Five cell lines viability, CellTiter-Glo ATP luminescence, 48-72 h; max response: hits give low values
Method in brief: as §1

C33A = test: Primary qHTS to identify gynecologic anti-cancer compounds using libraries of approved drugs and bioactive compounds (AID 1345084); conditions: Gynecologic cancer cell panel viability, ATPlite luminescence, 48 h; series mostly up to 57.5 µM; note: nearly all actives have a fitted effect of over 55% in size
Method in brief: (§2)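 Cells, 1,000 per well, plated 16 h, then exposed 48 h at 37 C to compounds. Viability by ATPlite luminescence after 15 min at room temperature.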

CASKI = test: as above; conditions: Gynecologic cancer cell panel viability, ATPlite luminescence, 48 h; series mostly up to 57.5 µM
Method in brief: as §2

Es-2 = test: as above; conditions: Gynecologic cancer cell panel viability, ATPlite luminescence, 48 h; series mostly up to 57.5 µM
Method in brief: as §2

HeLa = test: as above; conditions: Gynecologic cancer cell panel viability, ATPlite luminescence, 48 h; series mostly up to 57.5 µM
Method in brief: as §2

Hek293T = test: as above; conditions: Gynecologic cancer cell panel viability, ATPlite luminescence, 48 h, control line for the selectivity index; series mostly up to 57.5 µM
Method in brief: as §2

JEG-3 = test: as above; conditions: Gynecologic cancer cell panel viability, ATPlite luminescence, 48 h; series mostly up to 57.5 µM
Method in brief: as §2
% is set by controls: 0 for no effect and ±100 for the full control effect.

CC(NC(=O)CCc1nc2ccccc2c(=O)[nH]1)c1ccccc1 (stereo not given)
inactive: max response (HEK293) -0.47% | max response (HaCat) -2.07% | max response (KB-3-1) -4.27% | max response (NIH3T3) 2.87% | Potency (C33A) | Potency (CASKI) | Potency (Es-2) | Potency (HeLa) | Potency (Hek293T) | Potency (JEG-3)

COC(=O)C1(C)CCC2(C(=O)O)CCC3(C)C(=CCC4C5(C)CC(O)C(OC6OCC(O)C(O)C6O)C(C)(CO)C5CCC43C)C2C1 (stereo not given)
inactive: max response (HEK293) 0.887% | max response (HaCat) -27.2% | max response (KB-3-1) 9.85% | max response (NIH3T3) -9.3% | Potency (C33A) | Potency (CASKI) | Potency (Es-2) | Potency (HeLa) | Potency (Hek293T) | Potency (JEG-3)

Cc1cccc(Oc2cnc(=O)[nH]c2)c1
inactive: max response (HEK293) 2.27% | max response (HaCat) -9.89% | max response (KB-3-1) 3.8% | max response (NIH3T3) -28.2% | Potency (C33A) | Potency (CASKI) | Potency (Es-2) | Potency (HeLa) | Potency (Hek293T) | Potency (JEG-3)

CC(C)=CCC(O)/C(C)=C/CO[C@@H]1O[C@H](CO)[C@@H](O)[C@H](O)[C@H]1O (stereo not given in full)
inactive: max response (HEK293) -0.719% | max response (HaCat) -6.63% | outcome (KB-3-1) | max response (NIH3T3) 0.203% | Potency (C33A) | Potency (CASKI) | Potency (Es-2) | Potency (HeLa) | Potency (Hek293T) | Potency (JEG-3)

CC1(C)CCC2(C(=O)OC3OCC(O)C(O)C3O)CCC3(C)C(=CCC4C5(C)CC(O)C(OC6OC(COC7OCC(O)C(O)C7O)C(O)C(O)C6O)C(C)(C)C5CCC43C)C2C1 (stereo not given)
inactive: max response (HEK293) -7.77% | max response (HaCat) 2.92% | outcome (KB-3-1) | max response (NIH3T3) -1.51% | activity change, negative = cytotoxicity (C33A) 7.41% [at 11.6 µM] | activity change, negative = cytotoxicity (CASKI) 17.9% [at 11.6 µM] | activity change, negative = cytotoxicity (Es-2) 5.97% [at 11.6 µM] | activity change, negative = cytotoxicity (HeLa) 7.08% [at 11.6 µM] | activity change, negative = cytotoxicity (Hek293T) -8.87% [at 11.6 µM] | activity change, negative = cytotoxicity (JEG-3) 11.8% [at 11.6 µM]

CCOC(=O)C(CCc1ccccc1)NC(C)C(=O)N1C(=O)N(C)CC1C(=O)O (stereo not given)
inactive: max response (HEK293) -4.81% | max response (HaCat) -19.4% | outcome (KB-3-1) | max response (NIH3T3) 1.45% | Potency (C33A) | Potency (CASKI) | Potency (Es-2) | Potency (HeLa) | Potency (Hek293T) | Potency (JEG-3)
